# Compounds without any hit were thinned out: in the full panel of roughly 79,000, 15% have a hit. A number with no mark means an inactive call. Calls of active or inactive are those of the source. Rule as the data show it: active = growth inhibition above about 70%; inactive = the rest.
# Assay: NCI Yeast Anticancer Drug Screen. Data for the rad50 strain (AID 155);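 also: 0% = growth of vehicle-only cultures of the same strain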
# Details: S. cerevisiae rad50 strain growth inhibition; at 50.0 µM; active compounds read high
# Outline: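 Genetically altered yeast (DNA repair pathway); compound treatment; growth inhibition vs vehicle ctrl.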
row,Compound,growth inhibition
1,NCCN(CCN)/[N+]([O-])=N/O,18.6%
2,O=C([O-])[C+](C=Cc1cccc2ccccc12)C(=O)O,9.05%
3,COc1ccc(-c2cc(=O)c3c([nH]2)CCCC3)cc1,-10.9%
4,CCOC(=O)C(C)c1nc2cc(N3CCOCC3)c(F)cc2[nH]c1=O (configuration not stated),24.6%
5,Cc1nc2ccc(-c3ccccc3)cc2nc1C,-9.25%
6,CN(C)P(=O)(Nc1ccc(Cl)cc1)Nc1ccc(Cl)cc1,11.7%
7,c1ccc(CCCCc2ccc(CCCCc3ccccc3)cc2)cc1,12.2%
8,CCN1CCCC(C#N)(c2ccccc2)CC1 (configuration not stated),14.1%
9,Cc1c(C)c2cc3c(=O)c(CCl)coc3c(C)c2oc1=O,22.4%
10,C/C(CC(C)C)=N\NC(=O)Nc1ccccc1Cl,4.5%
11,CC(=O)OC1CC2C(C)(CCC3C2(C)CCC2(C)C4CC(C)(C)CCC4(C)CCC32C)C1C (configuration not stated),-28.2%
12,O=c1nc(NC(c2ccccc2)(c2ccccc2)c2ccccc2)ccn1CCCl,-5.35%
13,Nc1nc(C2CCCC2)c(Br)c(=O)[nH]1,-24.2%
14,CC(=O)Nc1cc(=O)[nH]c2c1CCC2,-4.05%
15,CCOC(O)C(F)(F)C(F)(F)C(F)(F)F (configuration not stated),9.05%
16,COC1/C=C/OC2(C)Oc3c(C)c(O)c4c(c3C2=O)C(N)=C(Nc2ccccc2)C(=NC(=O)C(C)=CC=CC(C)C(O)C(C)C(O)C(C)C(OC(C)=O)C1C)C4=O (configuration not stated),15.5%
17,O=C(O)c1c(Br)c(Br)c(Br)c(Br)c1C(=O)Nc1cccc2c(O)cccc12,42.4%
18,COc1cc(NS(=O)(=O)c2ccccc2)ccc1C,27.6%
19,O=[N+]([O-])c1ccc2nc[nH]c2c1,48.8%
20,CC[N+](C)(CC)CCNc1cc2c(c3c(=O)c4ccccc4sc13)CCCC2,99.2% (active)
21,COC1=CC(=O)C(C)=CC1=O,-2.1%
22,CC1CC(=O)CCC2(C)C(OC(C)(C)C)CCC12 (configuration not stated),14.7%

# Assay: NCI Yeast Anticancer Drug Screen. Data for the mec2-1 strain (AID 157)
# Details: S. cerevisiae mec2-1 strain, at 50.0 µM, active compounds read high
# Outline: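 Test agents were screened against the mec2-1 yeast strain, with defined DNA repair or cell cycle alteration. Growth was scored as inhibition against vehicle-only controls.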
row,Compound,growth inhibition
1,C=CCOC(=O)NC(CCC(=O)OC)C(=O)O (configuration not stated),-2.1%
2,Cc1ccc(/C=C/C(=O)c2c([O-])on[n+]2-c2ccccc2)cc1,-7.85%
3,COC(=O)c1cc(C)c(C)c2c1NC(=O)CNC2=O,-4.2%
4,CCOC(=O)C1C(NNC(N)=O)CN(C(=O)OCC)C1C(=O)OCC (configuration not stated),-5.8%
5,CCOC(=O)/C=C(/C)C#N,-3.7%
6,N#Cc1ccccc1C#N,-5%
7,C[N+](C)(C)c1ccc(C(N)C(=O)O)cc1 (configuration not stated),-18.3%
8,O=C(O)CCC(=O)Nc1cccc(C(F)(F)F)c1,3.4%
9,C=C(C(N)=O)c1ccc([N+](=O)[O-])o1,44.7%
10,CCCCN(CCCC)c1ccc(S(=O)(=O)c2ccc(N(CCCC)CCCC)cc2)cc1,4.95%
11,Oc1ccccc1C=Nc1ccc(N2CCOCC2)cc1,-3.7%
12,COC(=O)C[C@H](C)[C@H](C)CC(=O)O,-19.9%
13,CC1CN(C(=O)/C=C/C(=O)OC2CCCCC2)C(C)CN1C(=O)/C=C/C(=O)OC1CCCCC1 (configuration not stated),-3.15%
14,COC(=O)c1csnn1,10.8%
15,Cc1cccc(CC(N)C(=O)O)c1 (configuration not stated),5.1%
16,NC(=O)c1ccc(S(=O)(=NS(=O)(=O)c2ccccc2)c2ccc(C(N)=O)cc2)cc1,-8.4%
17,COC(=O)c1nc2n[nH]c(N)c2c2c1CCCCCCCCCC2,15.6%
18,CC(CCC(=O)O)C1CCC2C3CCC4CCCCC4(C)C3CCC12C (configuration not stated),41.9%
19,NCCN(CCN)/[N+]([O-])=N/O,-0.2%
20,O=C([O-])[C+](C=Cc1cccc2ccccc12)C(=O)O,-5.4%

row,Compound,growth inhibition
1,COc1ccc(-c2cc(=O)c3c([nH]2)CCCC3)cc1,-6.95%
2,CCOC(=O)C(C)c1nc2cc(N3CCOCC3)c(F)cc2[nH]c1=O (configuration not stated),-7.55%
3,Cc1nc2ccc(-c3ccccc3)cc2nc1C,5.7%
4,CN(C)P(=O)(Nc1ccc(Cl)cc1)Nc1ccc(Cl)cc1,-1.9%
5,c1ccc(CCCCc2ccc(CCCCc3ccccc3)cc2)cc1,-3.55%
6,CCN1CCCC(C#N)(c2ccccc2)CC1 (configuration not stated),7.45%
7,Cc1c(C)c2cc3c(=O)c(CCl)coc3c(C)c2oc1=O,1.15%
8,C/C(CC(C)C)=N\NC(=O)Nc1ccccc1Cl,5.7%
9,CC(=O)OC1CC2C(C)(CCC3C2(C)CCC2(C)C4CC(C)(C)CCC4(C)CCC32C)C1C (configuration not stated),-18.3%
10,O=c1nc(NC(c2ccccc2)(c2ccccc2)c2ccccc2)ccn1CCCl,4.55%
11,Nc1nc(C2CCCC2)c(Br)c(=O)[nH]1,-3.75%
12,CC(=O)Nc1cc(=O)[nH]c2c1CCC2,5.25%
13,CCOC(O)C(F)(F)C(F)(F)C(F)(F)F (configuration not stated),-32.2%
14,COC1/C=C/OC2(C)Oc3c(C)c(O)c4c(c3C2=O)C(N)=C(Nc2ccccc2)C(=NC(=O)C(C)=CC=CC(C)C(O)C(C)C(O)C(C)C(OC(C)=O)C1C)C4=O (configuration not stated),45.5%
15,O=C(O)c1c(Br)c(Br)c(Br)c(Br)c1C(=O)Nc1cccc2c(O)cccc12,24.9%
16,COc1cc(NS(=O)(=O)c2ccccc2)ccc1C,-20.3%
17,O=[N+]([O-])c1ccc2nc[nH]c2c1,4.9%
18,CC[N+](C)(CC)CCNc1cc2c(c3c(=O)c4ccccc4sc13)CCCC2,99.7% (active)
19,COC1=CC(=O)C(C)=CC1=O,2.65%
20,CC1CC(=O)CCC2(C)C(OC(C)(C)C)CCC12 (configuration not stated),-1.75%

# Source: PubChem BioAssay (NCI)
